Hits are enriched below; roughly 6.8% of the tested compounds scored in any of these assays.
KB-V1 MDR tox – KB-V1 MDR subline cytotoxicity; KB-V1 MDR cells viability, CellTiter-Glo, 72 h; Potency, µM (doses to about 46.1 µM), usual class: cytotoxic; hit rate 3.4% among 400,000; AID 1347076; note: % is set by controls: 0 for no effect and ±100 for the full control effect; nearly all actives have a fitted effect of over 60% in size
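Drug-selected KB-V1 cells, grown in DMEM lacking phenol red with 10% FBS, receive compound titrations; after three days at 37 degrees C, surviving cell ATP is quantified by CellTiter-Glo luminescence and responses normalized and curve-fitted.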
SW480 rereplic – induces DNA re-replication in SW480 colon adenocarcinoma cells. SW480 DNA re-replication, Hoechst DNA content imaging, 48 h. Potency, µM (doses to about 46.1 µM), for inactives: top-dose re-replication activation, hits mostly activators. hit rate 1.8% among 340,000. AID 624297; note: % of control where 0% means no effect; nearly all actives have a fitted effect of over 55% in size
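Hoechst fluorescence of nuclei (405 nm excitation, 500-530 nm emission) measured by plate-scanning imager after 48 hr compound exposure at 37 C; re-replication scored as increased number of nuclei with elevated intensity.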
PTAP TSG101 blk – blocks PTAP/TSG101 interaction to inhibit HIV-1 budding. Q99816. Fluorescence polarization, FITC-PTAP peptide / Tsg101 binding. Potency, µM (series often up to 115 µM), without a hit: top-dose activity change, negative = inhibition, usual class: inhibitors. 340,000 tested, under 10 active; active = well fitted inhibition curve with a large enough effect in the main read-out, with a control signal flat, not every such curve was filed as active; inconclusive = small, poorly fitted or top-dose-only effect, or effect the other way, or a change in a side signal; inactive = no such curve, though single readings can be large or run the other way; note: % of control where 0% means no effect
Target sequence (Q99816 whole entry, looked up): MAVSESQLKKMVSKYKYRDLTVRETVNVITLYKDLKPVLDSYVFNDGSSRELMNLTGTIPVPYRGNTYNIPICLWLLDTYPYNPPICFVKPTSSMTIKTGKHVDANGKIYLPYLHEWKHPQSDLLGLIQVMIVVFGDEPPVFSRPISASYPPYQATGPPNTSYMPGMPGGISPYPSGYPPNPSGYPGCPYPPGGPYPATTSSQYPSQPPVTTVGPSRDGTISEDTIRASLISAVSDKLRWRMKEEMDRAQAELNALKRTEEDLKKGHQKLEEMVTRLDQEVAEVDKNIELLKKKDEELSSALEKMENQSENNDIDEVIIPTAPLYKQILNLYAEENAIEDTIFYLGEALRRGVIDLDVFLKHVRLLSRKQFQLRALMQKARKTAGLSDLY
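Fluorescence polarization binding of Tsg101 binding domain (10 uM final) to FITC-labeled PTAP peptide (50 nM final) in HEPES pH 7.5 buffer with NaCl, Tween 20, EDTA, TCEP. Compounds added before peptide; binding 20 min at RT.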
KB-3-1 cytotox – KB-3-1 parental cell cytotoxicity; KB-3-1 viability, CellTiter-Glo ATP luminescence, 72 h; Potency, µM (titrated, usually from 46.1 µM), most hits filed as cytotoxic; AID 1347075; hit rate 1.4% among 400,000; note: % is set by controls: 0 for no effect and ±100 for the full control effect; nearly all actives have a fitted effect of over 60% in size
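Using CellTiter-Glo luminescence, growth of non-resistant KB-3-1 adenocarcinoma cells is assessed 72 h after pin-tool compound addition at 37 °C. Normalized responses across the concentration series yield fitted curves.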
MCF10A rereplic – inducers of DNA re-replication in MCF 10A breast cells | MCF 10A DNA re-replication, Hoechst nuclear intensity, 48 h | Potency, µM (titrated, usually from 46.1 µM), for the others: top-dose activity, positive = re-replication, most hits filed as activators | hit rate 2.9% among 350,000 | AID 624296; note: % of control where 0% means no effect; nearly all actives have a fitted effect of over 50% in size
PINK1 expr mod – modulators of PINK1 expression; PINK1 immunofluorescence, high-content cytometry, 24 h; Potency, µM (highest dose often 76.6 µM), for the others: at the highest dose activation (PINK1 increase), actives largely listed as activators; hit rate 0.2% among 410,000; AID 624263; active = well fitted activation curve with a large enough effect; inconclusive = small, poorly fitted or top-dose-only effect; cell line not stated here; note: % of control where 0% means no effect; nearly all actives have a fitted effect of over 65% in size
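A stable cell line was treated with compounds at 5 concentrations for 24 hours, with CCCP as control. PINK1 levels and mitochondrial localization were measured by immunofluorescence with mitochondrial, cell and nuclear markers after fixation, read by laser-scanning cytometry.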
* = called active by the depositor; [ ] = dose if it differs, or a comment. Unless noted, calls come from the whole dose curve; as a rule, active = well fitted curve in the direction sought with a large enough effect; inconclusive = small, poorly fitted or top-dose-only effect, or another doubt; inactive = no such curve, though single readings can be large; an effect the other way counts as inactive or inconclusive. Potency is the fitted concentration of half-maximal effect.

`CSc1nsc(/C=C/Nc2ccc(Cl)cc2)c1C#N` gave KB-V1 MDR tox inactive, SW480 rereplic 5%[9.22 µM], PTAP TSG101 blk 3%, KB-3-1 cytotox inactive, MCF10A rereplic inconclusive and PINK1 expr mod 17%.
`CCn1c2ccccc2c2cc(NC(=O)COc3ccc(C)c(C)c3)ccc21` gave KB-V1 MDR tox inactive, KB-3-1 cytotox inactive and PINK1 expr mod 1%.
For Clc1cccc(CSc2nnc(-c3ccccn3)n2Cc2ccco2)c1 the results were KB-V1 MDR tox 10µM*, SW480 rereplic -6%, PTAP TSG101 blk -6%, KB-3-1 cytotox inconclusive, MCF10A rereplic inconclusive and PINK1 expr mod -2%.
`CCCOc1ccc(C2c3c(-c4ccccc4O)n[nH]c3C(=O)N2CCCOCC)cc1OCC` (stereo not drawn) gave KB-V1 MDR tox inconclusive, KB-3-1 cytotox inactive and PINK1 expr mod 1%.
For c1ccc(CCNc2nc3ccccc3n3nnnc23)cc1 the results were KB-V1 MDR tox inactive, SW480 rereplic -1%, PTAP TSG101 blk 0%, KB-3-1 cytotox inactive, MCF10A rereplic 3% and PINK1 expr mod inconclusive.
For Cn1c2ccccc2c(=O)c2ccc(F)cc21 the results were KB-V1 MDR tox inconclusive, SW480 rereplic 16µM*, PTAP TSG101 blk -3%, KB-3-1 cytotox inactive, MCF10A rereplic inconclusive and PINK1 expr mod -1%.
`Cc1cc(C)cc(NC(=S)/N=C(\N)Nc2nc(C)c3ccccc3n2)c1` gave KB-V1 MDR tox 18µM*, SW480 rereplic inconclusive, PTAP TSG101 blk 2%, KB-3-1 cytotox inconclusive, MCF10A rereplic -46% and PINK1 expr mod 8%.
`O=C(CSc1ncc(S(=O)(=O)c2ccc(Cl)cc2)c(=O)[nH]1)Nc1ccc2c(c1)OCCO2` gave KB-V1 MDR tox inactive, KB-3-1 cytotox inactive and PINK1 expr mod -2%.
Screening CN1CCN(NC(=O)c2cc(-c3ccc(Br)s3)nc3ccccc23)CC1 returned KB-V1 MDR tox inactive, SW480 rereplic inconclusive, PTAP TSG101 blk 0%, KB-3-1 cytotox inactive, MCF10A rereplic 23µM* and PINK1 expr mod -1%.
CCN1CCN(c2ccc(NC(=O)c3cc4ccccc4cc3OC)cc2C)CC1 was read as KB-V1 MDR tox inconclusive, SW480 rereplic inconclusive, PTAP TSG101 blk -7%, KB-3-1 cytotox 15µM*, MCF10A rereplic inconclusive and PINK1 expr mod 0%.
Screening COc1cc(C(=O)Nc2cccc(-c3nnc(-c4ccco4)o3)c2)ccc1OC(C)=O returned KB-V1 MDR tox 21µM*, SW480 rereplic -15%, PTAP TSG101 blk 0%, KB-3-1 cytotox inactive, MCF10A rereplic inconclusive and PINK1 expr mod 2%.
`CN1CCN(c2ccc(NC(=O)c3ccc(-c4cccc([N+](=O)[O-])c4)o3)cc2)CC1` gave KB-V1 MDR tox inactive, SW480 rereplic inconclusive, PTAP TSG101 blk -5%, KB-3-1 cytotox inactive, MCF10A rereplic -5% and PINK1 expr mod 0%.
C=CCN1C(=O)N/C(=C/c2ccccc2OCC(=O)Nc2ccc(F)cc2)C1=O was read as KB-V1 MDR tox inactive, SW480 rereplic 333%, PTAP TSG101 blk -4%, KB-3-1 cytotox inactive, MCF10A rereplic 23µM* and PINK1 expr mod 8%.
Screening CC(C)c1ccc(-n2c(-c3ccccc3)c[n+]3c2CCc2ccccc2-3)cc1 returned KB-V1 MDR tox inactive, SW480 rereplic 0%, PTAP TSG101 blk 2%, KB-3-1 cytotox 2.6µM*, MCF10A rereplic inconclusive and PINK1 expr mod inconclusive.
Screening CC(C)C(=O)NCC1CCC2(CCN(Cc3ccc(-c4ccccc4Cl)o3)CC2)O1 (stereo not drawn) returned PINK1 expr mod -1%.
COc1ccc(-c2nc(CSCC(=O)NCCC3=CCCCC3)c(C)o2)cc1OC was read as KB-V1 MDR tox 21µM*, SW480 rereplic 7%, PTAP TSG101 blk -11%, KB-3-1 cytotox inactive, MCF10A rereplic 4% and PINK1 expr mod 2%.
Screening Cc1cc(C)cc(N2C(=O)C=CC2=O)c1 returned KB-V1 MDR tox inactive, SW480 rereplic 16µM*, PTAP TSG101 blk -2%, KB-3-1 cytotox inconclusive, MCF10A rereplic 6.5µM* and PINK1 expr mod -1%.
For C/C(=N\NC(=O)c1nnn(-c2nonc2N)c1-c1ccccc1)c1ccccc1O the results were KB-V1 MDR tox inactive, SW480 rereplic 0.82µM*, PTAP TSG101 blk -3%, KB-3-1 cytotox inconclusive, MCF10A rereplic 15µM* and PINK1 expr mod 2%.
For CCCOc1ccc(C2c3c(-c4ccccc4O)n[nH]c3C(=O)N2Cc2ccncc2)cc1OCC (stereo not drawn) the results were KB-V1 MDR tox inactive, KB-3-1 cytotox inactive and PINK1 expr mod 3%.
CC(=O)N1CCCC1c1nc2ccccc2n1Cc1ccccc1 (stereo not drawn) was read as KB-V1 MDR tox inactive, KB-3-1 cytotox inactive and PINK1 expr mod 2%.
`O=C(COc1ncnc2ccc(Br)cc12)Nc1ccc(N2CCOCC2)cc1` gave KB-V1 MDR tox inactive, SW480 rereplic -7%, PTAP TSG101 blk -8%, KB-3-1 cytotox inactive, MCF10A rereplic 15% and PINK1 expr mod -4%.
CCCN1C(=O)S/C(=C/c2ccc(N3CCOCC3)o2)C1=O was read as KB-V1 MDR tox inconclusive, SW480 rereplic inconclusive, PTAP TSG101 blk inconclusive, KB-3-1 cytotox inactive, MCF10A rereplic inconclusive and PINK1 expr mod 40µM*.
Nc1nc(N)c2cc(CNc3ccc(Cl)c(Cl)c3)ccc2n1 was read as KB-V1 MDR tox 16µM*, KB-3-1 cytotox inconclusive and PINK1 expr mod -2%.
Screening CCN1CCN(C(=O)c2cnn3c(C(F)F)cc(-c4ccc(C)cc4)nc23)CC1 returned KB-V1 MDR tox inactive, SW480 rereplic 0%, PTAP TSG101 blk -5%, KB-3-1 cytotox inactive and MCF10A rereplic 6%.
`O=C(Nc1cccc(F)c1)N1CC2(CCN(S(=O)(=O)c3ccccc3)CC2)C1` gave PINK1 expr mod 0%.
`COc1cccc(OCc2nc3ccccc3n2Cc2ccccc2C)c1` gave KB-V1 MDR tox inactive, KB-3-1 cytotox inactive and PINK1 expr mod 0%.
COc1cc(NC(=O)c2ccc([N+](=O)[O-])o2)ccc1NC(=O)c1ccco1 was read as KB-V1 MDR tox inactive, SW480 rereplic inconclusive, PTAP TSG101 blk -3%, KB-3-1 cytotox inconclusive, MCF10A rereplic 16% and PINK1 expr mod 2%.
